Reference: PubChem BioAssay (NCATS)
Records with an inconclusive call do not appear. The source made the active and inactive calls. Unless noted, the call rests on the fitted dose curve; in most records, active means well fitted curve in the direction sought with a large enough effect; inconclusive means small, poorly fitted or top-dose-only effect, or another doubt; inactive means no such curve, though single readings can be large; an effect the other way counts as inactive or inconclusive.

What was measured:
[1] = qHTS to identify inhibitors of the type 1 interferon - major histocompatibility complex class I in skeletal muscle: primary screen against the NCATS Pharmaceutical Collection (AID 1347407);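 further: luminescence of HiBiT knocked into endogenous HLA-B as interferon-induced MHC class I level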; further: potency means the concentration at half of the fitted maximal effect
Summary of the method: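 HLA-B HiBiT myoblasts, dexamethasone-free growth medium + 4 ng/ml IFN-b; compounds pinned 1 h after seeding, […] from 46 uM; 24 h, 37 C, 5% CO2; lytic HiBiT detection, 10 min RT, luminescence.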

[2] = target: Protein phosphatase 1D (Homo sapiens) (UniProt O15297); assay: RapidFire Mass Spectrometry qHTS Assay for Modulators of WT P53-Induced Phosphatase 1 (WIP1) (AID 1347424);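 further: amount of dephosphorylated VEPPL-S-QETFS peptide product formed by WIP1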; further: potency means the concentration at half of the fitted maximal effect
Chain of Protein phosphatase 1D (Homo sapiens) (O15297 whole entry, looked up): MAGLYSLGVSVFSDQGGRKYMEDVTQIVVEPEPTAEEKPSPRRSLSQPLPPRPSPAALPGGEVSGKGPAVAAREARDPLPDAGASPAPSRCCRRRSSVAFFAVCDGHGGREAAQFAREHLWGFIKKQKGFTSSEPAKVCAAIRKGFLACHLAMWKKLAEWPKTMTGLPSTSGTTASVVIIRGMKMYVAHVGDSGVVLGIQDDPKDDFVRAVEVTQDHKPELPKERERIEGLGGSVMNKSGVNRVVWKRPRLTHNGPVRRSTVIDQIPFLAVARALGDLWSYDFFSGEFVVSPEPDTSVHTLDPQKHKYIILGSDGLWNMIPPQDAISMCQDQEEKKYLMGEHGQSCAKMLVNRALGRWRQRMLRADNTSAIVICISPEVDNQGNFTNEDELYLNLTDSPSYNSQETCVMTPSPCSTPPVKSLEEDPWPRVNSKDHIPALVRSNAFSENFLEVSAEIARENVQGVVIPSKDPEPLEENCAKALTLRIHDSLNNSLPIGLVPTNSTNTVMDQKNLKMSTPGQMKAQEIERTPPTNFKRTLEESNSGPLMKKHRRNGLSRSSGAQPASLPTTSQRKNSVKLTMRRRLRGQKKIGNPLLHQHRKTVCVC
Summary of the method: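 WIP1 (10 nM final) was preincubated 1 h at room temperature with compounds in Tris-HCl pH 7.5, 30 mM MgCl2, TCEP, EGTA, BSA; 2 uM VEPPL-pS-QETFS phosphopeptide was added for 5 min, quenched with formic acid, and dephosphorylated product quantified by RapidFire MS.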

[3] = target: Protein phosphatase 1D (Homo sapiens) (UniProt O15297); assay: Rhodamine-PBP qHTS Assay for Modulators of WT P53-Induced Phosphatase 1 (WIP1) (AID 1347425)
Summary of the method: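 5 nM WIP1 + 10 uM Rh-PBP, 50 mM Tris pH 7.5, 30 mM MgCl2, 1 mM TCEP, 0.1 mM EGTA, BSA; cpds pinned, 1 hr RT; + 10 uM phosphopeptide; fluorescence 1-min reads x 11 min; delta = f1 - f0.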

[4] = Primary qHTS for inhibitors of La Crosse Virus (LACV) - induced cell death in SH-SY5Y cells (AID 1508616);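 further: top concentration of the series differs between compounds; higher means more rescue of cells from virus-induced death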
Summary of the method: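 SH-SY5Y cells (6000/well) plated 24 h, then given compounds by pin transfer and LACV at 0.01 MOI for 6 days at 37C. Viability measured by ATPLite luminescence, normalized to infected DMSO and uninfected DMSO.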

[5] = target: Calcium and integrin-binding protein 1 (Homo sapiens) (UniProt Q99828); assay: Primary qHTS for Identification of Calcium Integrin Binding Protein 1 (CIB1) Competitor (AID 1508620); further: potency means the concentration at half of the fitted maximal effect
Chain of Calcium and integrin-binding protein 1 (Homo sapiens) (Q99828 whole entry, looked up): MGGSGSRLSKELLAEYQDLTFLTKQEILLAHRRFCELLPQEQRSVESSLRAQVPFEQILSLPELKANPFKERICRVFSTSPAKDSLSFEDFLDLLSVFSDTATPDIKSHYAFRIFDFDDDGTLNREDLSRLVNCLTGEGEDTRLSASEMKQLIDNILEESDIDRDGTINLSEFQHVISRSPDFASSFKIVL
Summary of the method: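 Fluorescence polarization competition: CIB1-GST (1 uM final) preincubated with compound 15 min at room temperature, then FITC-labeled alphaIIb peptide (100 nM final) added for another 15 min. Polarization read at Ex 480/Em 540.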

[6] = Primary qHTS for inhibitors of SARS-S pseudo-typed particle cell entry (AID 1479145; calls by dose curve; further: nearly all actives have a fitted effect of over 45% in size; further: potency means the concentration at half of the fitted maximal effect)
[7] = Primary qHTS for Huh7 cytotoxicity: counterscreen for inhibitors of MERS-S pseudotyped particle cell entry (AID 1479147; calls by dose curve)
[8] = Primary qHTS for inhibitors of MERS-S pseudo-typed particle cell entry (AID 1479149; calls by dose curve; further: nearly all actives have a fitted effect of over 60% in size)
[9] = Primary qHTS for Vero E6 cytotoxicity: counterscreen for inhibitors of SARS-S pseudo-typed particle cell entry (AID 1479150; calls by dose curve)
[10] = Counterscreen qHTS for small molecule stabilizers of the endoplasmic reticulum resident proteome: GLuc-NoTag assay (AID 1508627);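 further: SH-SY5Y cells given compound then 100 nM thapsigargin to empty ER calcium; series mostly up to about 76 µM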
Summary of the method: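 SH-SY5Y cells stably expressing constitutively secreted GLuc (no SERCaMP tag) were pre-incubated 5 h, treated with compound for 19 h, then 100 nM thapsigargin for 4 h at 37C; medium GLuc read by coelenterazine luminescence.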

[11] = Confirmatory qHTS for small molecule stabilizers of the endoplasmic reticulum resident proteome: Secreted ER Calcium Modulated Protein (SERCaMP) assay (AID 1508628); further: potency means the concentration at half of the fitted maximal effect; nearly all actives have a fitted effect of over 40% in size
Summary of the method: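 SH-SY5Y cells stably expressing GLuc-SERCaMP, treated 16 h with compound (primary 1.53, 7.67, 38.3 uM; confirmation 11 concentrations, up to 76.6 uM), then 100 nM thapsigargin for 4 h. Secreted Gaussia luciferase in medium read by coelenterazine luminescence.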

[12] = target: Calcium and integrin-binding protein 1 (Homo sapiens) (UniProt Q99828); assay: Confirmatory qHTS for Identification of Calcium Integrin Binding Protein 1 (CIB1) Competitor (AID 1508617); further: nearly all actives have a fitted effect of over 65% in size; further: potency means the concentration at half of the fitted maximal effect
Summary of the method: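 Confirmatory qHTS measures displacement of a FITC-alphaIIb peptide (100 nM) from CIB1-GST (1 uM) by fluorescence polarization. Calcium-containing HEPES buffer, pH 7.4; two 15 min room-temperature incubations.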

[13] = qHTS to identify inhibitors of the type 1 interferon - major histocompatibility complex class I in skeletal muscle: primary screen against the NCATS Mechanism Interrogation Plate v5.0 (MIPE) Libary (AID 1347411); further: nearly all actives have a fitted effect of over 65% in size
Summary of the method: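 Immortalized human myoblasts (C25cl48) with HiBit knocked into endogenous HLA-B*08:01 were stimulated with 4 ng/ml IFN-beta and given compounds in 11-point 1:3 titration from 46 uM. After 24 h at 37 C, lytic HiBiT luminescence was read.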

Measured: Potency

O=C1CN=C(c2ccccc2)c2cc([N+](=O)[O-])ccc2N1
inactive: [1] | [2] | [3] | [4]

O=C(O)c1ccc(=O)[nH]c1
inactive: [1] | [2] | [3] | [4]

COC(=O)C(Cl)C(=O)OC
inactive: [1] | [2] | [3] | [4] | [5]

CCN[C@@H](C)Cc1cccc(C(F)(F)F)c1
inactive: [1] | [2] | [3] | [4] | [5]

CC(Cc1ccccc1)N(C)Cc1ccco1 (centres undefined)
inactive: [1] | [2] | [3] | [4]

CC(C)(N)Cc1ccccc1Cl
inactive: [1] | [2] | [3] | [4] | [5]

COc1ccc2c3c1O[C@H]1[C@H](O)CC[C@H]4[C@@H](C2)N(C)CC[C@@]341
inactive: [1] | [2] | [3] | [4]

COc1cccc([C@@]2(O)CCCC[C@@H]2CN(C)C)c1
inactive: [1] | [2] | [3] | [5]

Nc1ccccc1
not listed: [3] | [10] | [11] | [12] | [13]
inactive: all other assays above

CCN(CC)C(=O)[C@@H]1C=C2c3cccc4[nH]cc(c34)C[C@H]2N(C)C1
inactive: [1] | [2] | [3]
active: [5] 63.1 µM

COc1cc(CC(C)N)cc(OC)c1OC (centres undefined)
inactive: [1] | [2] | [3] | [4]

CC1(C)C(C=C(Cl)Cl)C1C(=O)OC(C#N)c1cccc(Oc2ccccc2)c1 (centres undefined)
inactive: [1] | [2] | [3] | [4]

CCCN(CCC)C(=O)Cc1c(-c2ccc(Cl)cc2)nc2ccc(Cl)cn12
inactive: [1] | [2] | [3] | [4] | [5]

O=C1OC(CCN2CCCCC2)OC1(c1ccccc1)c1ccccc1 (centres undefined)
inactive: [1] | [2] | [3] | [4] | [5]

COc1cc(CCN)cc(OC)c1OC
inactive: [1] | [2] | [3] | [4] | [5]

C[C@H]1[C@@H]2Cc3ccc(O)cc3[C@@]1(C)CCN2C
active: [11] 22.4 µM
inactive: [1] | [2] | [3] | [4] | [10]

Nc1ccccc1C(=O)O
inactive: [1] | [2] | [3] | [4] | [5]

COC(=O)[C@@H](N)CCCN/C(N)=N/[N+](=O)[O-]
inactive: [1] | [2] | [3] | [4] | [5]

COc1cc(OC)c(OC)cc1C=O
inactive: [1] | [2] | [3] | [4] | [5]

O=C1OC(c2ccc(O)c(S(=O)(=O)O)c2)(c2ccc(O)c(S(=O)(=O)O)c2)c2c(Br)c(Br)c(Br)c(Br)c21
inactive: [1] | [6] | [7] | [8] | [9] | [4] | [12]
active: [2] 10 µM

C#C[C@]1(O)CC[C@H]2[C@@H]3CCC4=CC(=O)CC[C@]4(C)[C@H]3CC[C@@]21C
inactive: [1] | [2] | [3] | [4] | [5]

CN1CCC(O)(c2ccc(F)cc2)C(C(=O)c2ccc(F)cc2)C1 (centres undefined)
inactive: [1] | [2] | [3] | [4]

Clc1ccccc1N1CCNCC1
inactive: [1] | [2] | [4] | [5]

CCC1(c2ccccc2)C(=O)N(COC)C(=O)N(COC)C1=O
inactive: [1] | [2] | [4]

O=C(N/N=C/c1ccc([N+](=O)[O-])o1)c1cc([N+](=O)[O-])cc([N+](=O)[O-])c1O
inactive: [1] | [4] | [5]

CN(C)CCc1c[nH]c2cccc(OP(=O)(O)O)c12
inactive: [1] | [4]

CC(C)C[C@H](CN)CC(=O)O
inactive: [13] | [5]

Nc1nc(N)nc(NC2CC2)n1
inactive: [1] | [2] | [4]

NC1=NC(=O)C(c2ccccc2)O1 (centres undefined)
inactive: [1] | [2] | [4] | [5]

NC(=O)CS(=O)C(c1ccccc1)c1ccccc1 (centres undefined)
inactive: [1] | [2] | [4] | [5]

ClCCN1CCCC1
inactive: [1] | [2] | [4] | [5]

CCCCCCCCCC(=O)O[C@H]1CC[C@H]2[C@@H]3CCC4=CC(=O)CC[C@@H]4[C@H]3CC[C@]12C
inactive: [1] | [2] | [4] | [5]

C[C@H](N)C(=O)c1ccccc1
inactive: [1] | [2] | [4] | [10]

C[C@]12CC[C@H]3[C@@H](CC[C@@]45O[C@H]4C(O)=C(C#N)C[C@]35C)[C@H]1CC[C@H]2O
inactive: [2] | [7] | [9] | [4] | [5]
active: [1] 11.8 µM

CC(Cc1ccccc1)NCCn1cnc2c1c(=O)n(C)c(=O)n2C (centres undefined)
inactive: [1] | [2] | [4]

c1ccc(N2CCNCC2)cc1
inactive: [1] | [2] | [4]

C[C@]12CC[C@@H]3c4ccc(OC(=O)N(CCCl)CCCl)cc4CC[C@H]3[C@@H]1CC[C@@H]2OP(=O)(O)O
inactive: [13] | [7] | [8] | [9]

C=CCC1([C@H](C)CCC)C(=O)NC(=O)NC1=O
inactive: [1] | [2] | [4] | [5]

COP(=S)(OC)SCN1C(=O)c2ccccc2C1=O
inactive: [1] | [2] | [7] | [8] | [9] | [4]

C=CCN1C[C@H](C)N([C@H](c2ccc(C(=O)N(CC)CC)cc2)c2cccc(OC)c2)C[C@H]1C
inactive: [1] | [2] | [4] | [5]

CCN[C@@H](C)Cc1ccccc1
inactive: [1] | [2] | [4] | [5]

COc1cccc(C(=O)CCN[C@@H](C)[C@H](O)c2ccccc2)c1
inactive: [1] | [2] | [7] | [8] | [9] | [4] | [5]

CCOC(=O)CC(SP(=S)(OC)OC)C(=O)OCC (centres undefined)
inactive: [1] | [2] | [7] | [8] | [9] | [4] | [5]
active: [12] 100 µM

O=c1[nH]c2ccccc2n1C1CCNCC1
inactive: [1] | [2] | [4]

C[C@]12CCC(=O)C=C1CC[C@@H]1[C@@H]2CC[C@]2(C)C(=O)CC[C@@H]12
not listed: [3] | [10] | [11] | [12] | [13]
inactive: all other assays above

CC(C)NC(C)C
inactive: [1] | [2] | [7] | [8] | [9]

CCN(CCO)CCn1c(Cc2ccccc2)nc2c1c(=O)n(C)c(=O)n2C
inactive: [1] | [2] | [4] | [5]

C[N+]1(CCF)[C@@H]2CC[C@H]1CC(OC(=O)C(O)(c1ccccc1)c1ccccc1)C2 (some centres undefined)
inactive: [1] | [2] | [7] | [8] | [9] | [4] | [5]

CN1CC[C@]23c4c5ccc(O)c4O[C@H]2[C@@H](O)CC[C@H]3[C@H]1C5
inactive: [1] | [2] | [4]

Clc1cccc(SC2CCNCC2)n1
inactive: [1] | [2] | [4] | [5]

CC[N+]1(CC)CCC(OC(=O)C(O)(c2ccccc2)c2ccccc2)C1 (centres undefined)
inactive: [1] | [2] | [4]

CCCOC(=O)c1cncn1C(C)c1ccccc1 (centres undefined)
inactive: [1] | [2] | [4]

CC(=O)OCC1=C(C(=O)O)N2C(=O)[C@@H](N)[C@H]2SC1
inactive: [1] | [2] | [4]

CCC1(CC)C(=O)C=CNC1=O
inactive: [1] | [2] | [4] | [5]

CC(C)c1c(CN(C)C(C)Cc2ccccc2)n(C)n(-c2ccccc2)c1=O (centres undefined)
inactive: [1] | [2] | [4] | [5]

CC(=O)NC1CCSC1=O (centres undefined)
inactive: [1] | [2] | [4] | [5]

O=C1c2ccccc2C(=O)C1C(=O)C(c1ccccc1)c1ccccc1
inactive: [1] | [4] | [5]

C[C@]12CCC(=O)C=C1CC[C@@H]1[C@@H]2CC[C@@]2(C)[C@H]1CC[C@]2(C)O
inactive: [1] | [2] | [4] | [5]

CN1C(=O)NC(=O)C(C)(C2=CCCCC2)C1=O (centres undefined)
inactive: [1] | [2] | [7] | [8] | [9] | [4]

CN1CC[C@]23c4c5ccc(O)c4O[C@H]2[C@@H](O)C=C[C@H]3[C@H]1C5
inactive: [2] | [3]

COc1ccc2[nH]cc(CCNC(C)=O)c2c1
inactive: [6] | [7] | [8] | [9]

CN1C(CSCC(F)(F)F)Nc2cc(Cl)c(S(N)(=O)=O)cc2S1(=O)=O (centres undefined)
inactive: [6] | [7] | [8] | [9]

O=C(O)c1cc(=O)[nH]c(=O)[nH]1
inactive: [6] | [7] | [8] | [9]

COc1cccc2c1C(=O)c1c(O)c3c(c(O)c1C2=O)C[C@@](O)(C(=O)CO)C[C@@H]3O[C@H]1C[C@H](N)[C@@H](O)[C@H](C)O1
active: [6] 10 µM

NC(=O)c1cnccn1
inactive: [6] | [7] | [8] | [9]

C#C[C@]1(O)CC[C@H]2[C@@H]3CCc4cc(OC5CCCC5)ccc4[C@H]3CC[C@@]21C
inactive: [6] | [7] | [8] | [9]

CN(C)CCOC(=O)COc1ccc(Cl)cc1
inactive: [6] | [7] | [8] | [9]
